# Experimental data as given in ChEMBL document CHEMBL1201862, “PubChem BioAssay data set” (2004).
# Out of some 400,000 compounds screened, about 2,100 (0.53%) were called active. Another 14% or so got no clear call; they are omitted. No rule for the calls is given here. Shown is part of a subset that was picked to be rich in actives.
# Molecular target: Ataxin-2 (Homo sapiens) (UniProt Q99700)
# Test: qHTS for Inhibitors of ATXN expression.
# Assay type: functional
# Ataxin-2 (Homo sapiens), sequence (Q99700 whole entry): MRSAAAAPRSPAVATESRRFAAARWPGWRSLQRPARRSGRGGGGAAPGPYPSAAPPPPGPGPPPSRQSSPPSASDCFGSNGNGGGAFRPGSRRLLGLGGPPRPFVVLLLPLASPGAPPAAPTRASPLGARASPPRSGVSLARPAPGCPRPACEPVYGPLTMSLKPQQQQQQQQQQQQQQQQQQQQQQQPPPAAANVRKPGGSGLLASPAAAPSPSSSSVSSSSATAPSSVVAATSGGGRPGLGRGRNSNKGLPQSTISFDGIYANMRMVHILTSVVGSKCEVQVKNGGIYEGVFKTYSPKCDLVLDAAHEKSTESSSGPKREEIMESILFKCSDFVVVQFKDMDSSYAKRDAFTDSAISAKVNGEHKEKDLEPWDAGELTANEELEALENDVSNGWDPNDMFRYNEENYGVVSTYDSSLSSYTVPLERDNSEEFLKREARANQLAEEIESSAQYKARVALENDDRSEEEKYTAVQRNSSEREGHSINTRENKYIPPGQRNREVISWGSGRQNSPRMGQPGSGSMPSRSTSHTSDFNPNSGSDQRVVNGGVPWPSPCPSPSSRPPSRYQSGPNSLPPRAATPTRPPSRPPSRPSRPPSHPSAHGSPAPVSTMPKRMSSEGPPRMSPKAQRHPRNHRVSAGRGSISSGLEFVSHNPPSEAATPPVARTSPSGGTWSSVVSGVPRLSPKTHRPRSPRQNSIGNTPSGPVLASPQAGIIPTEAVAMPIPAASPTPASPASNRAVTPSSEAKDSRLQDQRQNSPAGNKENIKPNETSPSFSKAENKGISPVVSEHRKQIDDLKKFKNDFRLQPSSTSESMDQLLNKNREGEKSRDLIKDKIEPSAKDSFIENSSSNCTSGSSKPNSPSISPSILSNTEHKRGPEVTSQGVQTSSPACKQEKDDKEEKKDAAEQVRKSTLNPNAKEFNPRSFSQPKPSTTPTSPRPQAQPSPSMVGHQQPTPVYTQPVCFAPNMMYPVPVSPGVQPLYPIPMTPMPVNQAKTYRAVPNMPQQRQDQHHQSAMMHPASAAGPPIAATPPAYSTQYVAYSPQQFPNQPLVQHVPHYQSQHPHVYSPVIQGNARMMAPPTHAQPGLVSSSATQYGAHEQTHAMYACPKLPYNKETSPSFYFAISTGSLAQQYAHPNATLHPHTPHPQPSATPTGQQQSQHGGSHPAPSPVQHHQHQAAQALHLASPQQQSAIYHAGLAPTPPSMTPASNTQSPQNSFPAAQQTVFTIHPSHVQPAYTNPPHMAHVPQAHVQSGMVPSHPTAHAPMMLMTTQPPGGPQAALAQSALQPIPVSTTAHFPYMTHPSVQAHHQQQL
row,SMILES,Potency
1,Cc1ccc(Cn2c(=N)c(C(=O)NCC3CCCO3)cc3c(=O)n4cccc(C)c4nc32)cc1 (stereo not drawn),inactive
2,COCCCNC(=O)c1ccc2nc3ccccc3c(=O)n2c1,inactive
3,NCC12CC3CC(C1)CC(c1ccc(Cl)cc1)(C3)C2,44.7 µM (active)
4,CN(Cc1ccccc1)S(=O)(=O)c1ccc(N2CCOCC2)nc1,inactive
5,COc1ccc(CCNC(=S)NC(=O)c2cc(OC)c(OC)c(OC)c2)cc1OC,inactive
6,CCOC(=O)c1cc2c(=O)n3ccccc3nc2n(CC(C)C)/c1=N\C(=O)C(C)Oc1ccccc1 (stereo not drawn),inactive
7,C=CCN(CC=C)C(=S)NC(=O)c1ccc(-c2ccccc2)cc1,25.1 µM (active)
8,NC(=O)c1ccc(Oc2ccc(Cl)cc2)c([N+](=O)[O-])c1,inactive
9,CN(C(=O)c1ccc(NC(=O)c2ccco2)cc1)c1ccccc1,7.08 µM (active)
10,Cc1cc(C)nc(-n2nc(C)c3c2NC(=O)CC3c2ccccc2OC(C)C)n1 (stereo not drawn),25.1 µM (active)
11,C[C@@H](NC(=O)c1[nH]cnc1C(=O)N[C@@H](Cc1ccccc1)C(=O)OC(C)(C)C)c1ccccc1,35.5 µM (active)
12,C=CCn1cc[n+](-c2nc3ccccc3nc2[N-]S(=O)(=O)c2cccs2)c1,inactive
13,COc1cccc2sc(N(CCCN(C)C)C(=O)CCS(=O)(=O)c3ccccc3)nc12,20 µM (active)
14,CCOC(=O)c1c(NC(=O)c2ccc(S(=O)(=O)N3CCC(C)CC3)cc2)sc2c1CCN(CC)C2,inactive
15,Cc1ccc(NC(=O)CSc2nnc(-c3cc(C)on3)o2)cc1,inactive
16,OCC1(CCc2ccccc2)CCN(Cc2cccn2-c2cccnc2)CC1,inactive
17,COc1ccc(-c2cc(=O)oc3c(O)c(O)ccc23)cc1,inactive
18,Cc1ccc2cc(C#N)c(NCCN=C(S)NCCCN3CCOCC3)nc2c1,inactive
19,COc1ccc([C@H]2C[C@H](O)[C@@H](n3cc(-c4ccc(F)cc4)nn3)CN2CC2CCCCC2)cc1,39.8 µM (active)
20,O=C(c1ccc(Cl)cc1)n1cnc2ccccc21,inactive
21,O=C1c2cccc3c([N+](=O)[O-])ccc(c23)C(=O)N1c1ccccn1,inactive
22,O=C(NCc1ccc2c(c1)OCO2)c1cccnc1Cl,inactive
23,NC(=O)c1ccc(NC(=O)COC(=O)c2c3c(nc4ccccc24)/C(=C\c2ccc4c(c2)OCO4)CCC3)cc1,inactive
24,CCn1nc(C(=O)Nc2nc(-c3ccccn3)cs2)c2ccccc2c1=O,31.6 µM (active)
25,O=C(COC(=O)CCS(=O)(=O)c1ccccc1)Nc1ccccc1,inactive

row,SMILES,Potency
1,Cc1ccc2nc3c(cc(C(=O)NC4CCCCC4)c(=N)n3C3CCCCC3)c(=O)n2c1,inactive
2,OC(CNCCC1C=Nc2ccccc21)Cn1c2ccc(Cl)cc2c2cc(Cl)ccc21 (stereo not drawn),35.5 µM (active)
3,Cc1ccc2oc(Nc3nc(C)c(C)c(C)n3)nc2c1,inactive
4,CC(C)CC(N)c1csc(NC(=O)c2cc(C(C)(C)C)nn2Cc2ccccc2)n1 (stereo not drawn),31.6 µM (active)
5,Cc1ccccc1OCC(=O)N(Cc1ccco1)c1c(N)n(Cc2ccccc2)c(=O)[nH]c1=O,inactive
6,O=C1C=CC(=O)N1c1ccc(N2CCCCC2)cc1,39.8 µM (active)
7,CCOC(=O)c1cc2c(=O)n3ccccc3nc2n(Cc2ccco2)/c1=N/C(=O)c1ccccc1OCC,inactive
8,COC(=O)c1ccc2oc(=O)c(S(=O)(=O)c3ccc(C)cc3)cc2c1,inactive
9,Cc1cc(Oc2nc3c(C)cccn3c(=O)c2/C=C(\C#N)S(=O)(=O)c2ccccc2)ccc1Cl,39.8 µM (active)
10,COc1cc(/C=C2\SC(=S)N(C(C(=O)O)c3ccccc3)C2=O)ccc1O (stereo not drawn),17.8 µM (active)
11,C=CS(=O)(=O)c1c2cc(OC)ccc2nc2ccc(OC)cc12,inactive
12,COc1ccc(C2C=C(c3ccccc3)Nc3nc(NS(=O)(=O)c4ccc(Cl)cc4)nn32)cc1 (stereo not drawn),inactive
13,CCn1c2ccccc2nc2cc3c(cc21)c(Cl)c(=O)c1ccccc13,7.94 µM (active)
14,CCCCc1ccc(/C(C)=N/Nc2cc(N3CCOCC3)nc(C)n2)cc1,inactive
15,COCCN(CC(=O)NC1CCCCC1)C(=O)/C=C/C(=O)c1ccc(OC)cc1O,23.8 µM (active)
16,Cc1ccc(-c2nc(CS(=O)(=O)CC(=O)NCc3ccc4c(c3)OCO4)c(C)o2)cc1,inactive
17,CN1CCC(N(C)C(=O)c2sc3cc(F)ccc3c2Cl)CC1,inactive
18,COCCNC(=O)c1cnn2c(C(F)(F)F)cc(-c3ccc(C)cc3)nc12,inactive
19,CC(C)OCCCNC(=O)CN1C(=O)c2cccc3cccc1c23,inactive
20,COc1ccc(/C=N/NC(=O)c2sccc2C)c2ccccc12,inactive
21,CCN(CC)S(=O)(=O)c1ccc(NC(=O)c2ccc3c(=O)n4c(nc3c2)CCCCC4)cc1,11.2 µM (active)
22,O=C(O)c1ccc(Nc2c3ccccc3nc3ccccc23)cc1,inactive
23,O=C(NCc1ccccn1)C(=O)C1C(=O)Nc2ccccc21 (stereo not drawn),inactive
24,S=C(Nc1ccccc1Cl)N1CCCC(c2ccccc2)=N1,inactive
25,CCc1c(C)sc(NC(=O)c2cc(-c3cc(OC)ccc3OC)on2)c1C#N,22.4 µM (active)

row,SMILES,Potency
1,C[C@@H]1CN([C@@H](C)CO)S(=O)(=O)c2ccc(Br)cc2O[C@H]1CN(C)C(=O)Nc1ccc(C(F)(F)F)cc1,35.5 µM (active)
2,COc1ccc(C2C=C(c3ccccc3)Nc3nc(NC(=O)c4ccc(C)cc4)nn32)cc1 (stereo not drawn),inactive
3,O=C(CNC(=O)c1ccc(Cl)cc1)Nc1ccccc1C(F)(F)F,inactive
4,CCCCOCCCNC(=O)C[C@@H]1C[C@@]2(C(=O)OC)CCCCC=C2N(Cc2cccc3ccccc23)C1=O,28.2 µM (active)
5,COc1ccc2nc(N3CCCC3)c(C#N)cc2c1,inactive
6,CCCc1[nH]c2ccc(C#N)cc2c1CCC,35.5 µM (active)
7,Cc1c(CCC(=O)NCCCN2CCCC2=O)c(=O)oc2cc(O)ccc12,inactive
8,COc1c2c(c(OC)c3c1c(=O)c1ccccc1n3C)OCO2,inactive
9,COc1ccc2ccc3cccc[n+]3c2c1,inactive
10,Cc1ccc(C)c(OC(C)C(=O)Nc2ccc(S(=O)(=O)Nc3nccs3)cc2)c1 (stereo not drawn),inactive
11,COc1ccc([N+](=O)[O-])cc1C(=O)Nc1ccc(Cc2ccncc2)cc1,inactive
12,S=C(Nc1ccc2nc(-c3ccccn3)c(-c3ccccn3)nc2c1)N1CCCCCC1,inactive
13,COc1ccccc1NC(=O)c1ccc(-n2ccnc2)c([N+](=O)[O-])c1,inactive
14,O=S(=O)(c1ccccc1)N(CC(F)(F)F)c1ccc(C(O)(C(F)(F)F)C(F)(F)F)cc1,22.4 µM (active)
15,Cc1ccc(O)c(C(=O)c2cc(C#N)c(=O)n(-c3nccs3)c2)c1,inactive
16,C=C(C)COc1ccc(-c2ncncc2-c2ccc(Br)cc2)c(O)c1,inactive
17,Cc1ccccc1C1(CC(=O)N2CCCC2c2nccs2)CC(=O)N(C2CCCC2)C1=O (stereo not drawn),inactive
18,CCc1cc(S)n2c(nc3ccccc32)c1C#N,inactive
19,COc1ccc(C2CC(c3ccccc3)=NN2c2ccc(C(N)=O)cc2)cc1 (stereo not drawn),inactive
20,O=C(COC(=O)c1c2c(nc3ccccc13)/C(=C\c1ccco1)CC2)NC1CCCC1,inactive
21,Cc1cccn2c(=O)c3cc(C(=O)NC4CCCC4)c(=N)n(Cc4ccc(F)cc4)c3nc12,inactive
22,Nc1cc(Cl)nc(N/N=C/c2c(O)ccc3ccccc23)n1,inactive
23,CCOc1ccc(-c2oc3ccc(C)cc3c(=O)c2O)cc1,inactive
24,COc1ccc(C2=NN(C(=O)c3ccccc3)C(c3ccc(OC)c(OC)c3)C2)c(O)c1 (stereo not drawn),inactive
25,COc1cc(NC(=O)c2cc(Cl)ccc2Cl)ccc1NC(=O)c1cc2ccccc2o1,22.4 µM (active)

row,SMILES,Potency
1,Cc1c(Br)c(=O)oc2c(Br)c(O)c(O)cc12,inactive
2,CCCC(=O)Nc1ccc(C(=O)COC(=O)C2CC2C)cc1 (stereo not drawn),inactive
3,S=C(NCCCN1CCOCC1)N1CCN(c2nc(-c3ccc(Cl)cc3)cs2)CC1,31.6 µM (active)
4,Cc1ccc(NC(=O)CN(C)C(=O)COC(=O)c2nccnc2N)cc1,inactive
5,Cc1ccccc1/C=N/Nc1ccnc2cc(Cl)ccc12,28.2 µM (active)
6,O=C1N=C(N2CCN(c3ccccc3)CC2)S/C1=C/c1ccco1,inactive
7,COCCCNC(=O)/C(C#N)=C/c1c(N2CCN(C)CC2)nc2ccccn2c1=O,inactive
8,COCCn1c(=N)c(C(=O)NC2CCCC2)cc2c(=O)n3cc(C)ccc3nc21,inactive
9,CCOC(=O)c1c(NC(C)=O)sc2c1CCC(/C=N/CCCN(CC)CC)=C2Sc1ccccc1,39.8 µM (active)
10,CCOc1ccc(CCNC(=O)CSCc2ccc(C)cc2)cc1OCC,inactive
11,COc1cc(/C=C2\Oc3cc(O)ccc3C2=O)ccc1O,inactive
12,Cc1nc2nc(-c3cccs3)cn2nc1C,inactive
13,OC(COC(c1ccc(Cl)cc1)c1ccc(Cl)cc1)CN1CCc2ccccc2C1 (stereo not drawn),25.1 µM (active)
14,CCCCN(C(=O)NC(=O)C1=C(N2CCOCC2)/C(=C/c2ccccc2)CC1)S(C)(=O)=O,inactive
15,C[C@H]1CN([C@@H](C)CO)C(=O)Cc2cc(NC(=O)C3CC3)ccc2O[C@H]1CN(C)Cc1ccc(Oc2ccccc2)cc1,25.1 µM (active)
16,CC(C)OC(=O)CSc1nnc(COc2ccc([N+](=O)[O-])cc2)n1C,inactive
17,COc1ccc(OC)c(S(=O)(=O)N2CCN(c3ccccc3)CC2)c1,inactive
18,CC(C)(C)NC(=S)N/N=C\c1ccc(-c2ccc([N+](=O)[O-])cc2)o1,inactive
19,CSc1ccc(C2c3c(-c4ccccc4O)n[nH]c3C(=O)N2Cc2ccncc2)cc1 (stereo not drawn),22.4 µM (active)
20,Cc1cccn2c(=O)c3cc(C#N)/c(=N\C(=O)c4cccs4)n(CCCOC(C)C)c3nc12,inactive
21,Cc1cccc(-n2nnc(C(=O)N3CCc4ccccc4C3)c2N)c1,inactive
22,O=C(O)c1cc2c(cc1NC(=O)C1CCCC1)OCCO2,inactive
23,COc1ccc(N2C(=O)CC(Sc3nc[nH]n3)C2=O)c(OC)c1 (stereo not drawn),28.2 µM (active)
